Source: PubChem BioAssay AID1347074 (Center for Chemical Genomics, University of Michigan, 2019)
The campaign covered roughly 47,000 compounds. About 2,800 (6%) were called active. For the sample, actives were picked, then their nearest neighbours and some compounds at random. A number with no mark means an inactive call. Rule as the data show it: active = z-score above about 3 (passing the limit was not always enough); inactive = the rest.

The compounds below were run against Endoribonuclease Dicer (Homo sapiens) (UniProt Q9UPY3) (assay: inhibitors of Dicer pre-microRNA processing, primary screen, biochemical, cat-ELCCA, chemiluminescence (AID 1347074;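 also: plate controls were vehicle for no effect and no enzyme for full effect; higher signal means more uncleaved substrate so more Dicer inhibition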)). Details: cat-ELCCA pre-miR-21 Dicer processing, at 25 µM, hits give high values.
Chain of Endoribonuclease Dicer (Homo sapiens) (Q9UPY3 whole entry, looked up): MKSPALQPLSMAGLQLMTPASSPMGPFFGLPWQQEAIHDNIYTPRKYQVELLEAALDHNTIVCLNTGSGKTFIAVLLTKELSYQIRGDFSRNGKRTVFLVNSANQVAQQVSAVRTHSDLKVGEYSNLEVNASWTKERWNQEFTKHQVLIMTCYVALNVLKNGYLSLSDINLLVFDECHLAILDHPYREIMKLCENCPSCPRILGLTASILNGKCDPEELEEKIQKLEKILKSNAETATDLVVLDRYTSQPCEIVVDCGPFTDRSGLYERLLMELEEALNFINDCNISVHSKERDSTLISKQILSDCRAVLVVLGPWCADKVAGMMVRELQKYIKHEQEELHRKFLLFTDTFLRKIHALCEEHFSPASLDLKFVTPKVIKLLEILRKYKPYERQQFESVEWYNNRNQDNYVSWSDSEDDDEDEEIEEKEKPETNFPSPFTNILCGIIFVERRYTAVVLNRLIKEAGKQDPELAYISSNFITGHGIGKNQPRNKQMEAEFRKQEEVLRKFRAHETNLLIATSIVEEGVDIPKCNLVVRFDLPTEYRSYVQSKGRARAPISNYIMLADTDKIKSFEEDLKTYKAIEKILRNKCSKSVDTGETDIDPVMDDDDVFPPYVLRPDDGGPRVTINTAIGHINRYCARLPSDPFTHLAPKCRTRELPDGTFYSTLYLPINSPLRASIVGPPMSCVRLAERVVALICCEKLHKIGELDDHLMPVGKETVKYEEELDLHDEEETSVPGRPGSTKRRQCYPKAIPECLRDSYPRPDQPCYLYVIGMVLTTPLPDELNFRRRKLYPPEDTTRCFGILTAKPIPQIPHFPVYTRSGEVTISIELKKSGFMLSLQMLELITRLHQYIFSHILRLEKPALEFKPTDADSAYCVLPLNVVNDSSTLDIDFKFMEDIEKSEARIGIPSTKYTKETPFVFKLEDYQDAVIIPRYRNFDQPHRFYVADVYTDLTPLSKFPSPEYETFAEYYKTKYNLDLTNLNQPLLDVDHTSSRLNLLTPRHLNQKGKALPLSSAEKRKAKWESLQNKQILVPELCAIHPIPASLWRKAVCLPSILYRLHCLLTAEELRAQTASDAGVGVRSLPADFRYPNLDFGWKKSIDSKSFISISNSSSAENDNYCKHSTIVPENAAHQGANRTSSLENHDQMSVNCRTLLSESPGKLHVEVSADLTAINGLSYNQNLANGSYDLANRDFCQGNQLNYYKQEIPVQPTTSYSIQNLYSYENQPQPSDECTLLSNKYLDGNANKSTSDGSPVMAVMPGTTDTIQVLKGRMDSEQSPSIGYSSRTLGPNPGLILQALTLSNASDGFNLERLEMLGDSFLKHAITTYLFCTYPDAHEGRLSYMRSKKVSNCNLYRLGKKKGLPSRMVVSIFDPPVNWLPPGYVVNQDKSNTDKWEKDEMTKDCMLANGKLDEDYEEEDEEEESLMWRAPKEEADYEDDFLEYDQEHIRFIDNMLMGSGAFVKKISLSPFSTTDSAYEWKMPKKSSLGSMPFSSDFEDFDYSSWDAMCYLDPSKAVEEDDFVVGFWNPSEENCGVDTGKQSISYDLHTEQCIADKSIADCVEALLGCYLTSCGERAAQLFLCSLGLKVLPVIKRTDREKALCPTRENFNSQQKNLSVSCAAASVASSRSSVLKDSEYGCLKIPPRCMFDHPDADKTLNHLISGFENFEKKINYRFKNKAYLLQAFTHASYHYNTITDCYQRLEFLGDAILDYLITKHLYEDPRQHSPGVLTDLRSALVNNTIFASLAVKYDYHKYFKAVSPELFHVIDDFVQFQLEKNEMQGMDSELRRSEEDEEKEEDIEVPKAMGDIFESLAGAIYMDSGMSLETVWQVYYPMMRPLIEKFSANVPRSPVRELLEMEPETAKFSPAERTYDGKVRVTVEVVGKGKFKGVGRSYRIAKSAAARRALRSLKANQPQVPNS

SMILES	z-score
COc1ccc(OCCn2cc(C(=O)C3CC3)c3ccccc32)cc1	3.94 (active)
CCCc1cc(-c2n[nH]c(C)c2-c2ccc3c(c2)OCCO3)c(O)cc1O	7.51 (active)
COc1ccc(C2CC(=O)C3=C(C2)Nc2ccccc2NC3c2cccc(Cl)c2)cc1 (centres undefined)	2.07
COC(=O)C1=C(c2ccccc2)C(c2ccccc2)=C(C(=O)OC)C1=O	3.2 (active)
C/C(=N\NC(=S)Nc1cccc(F)c1)c1ccco1	5.72 (active)
CNNC(=S)Nc1ccc(F)c(C)c1	1.79
Cc1ccc(O)c(-c2cnc3ccccc3n2)c1	-1.69
C=CCOc1ccc(C2c3c(oc4ccccc4c3=O)C(=O)N2c2ccc(C)cn2)cc1 (centres undefined)	0.29
CC(C)c1nnc(NC(=O)Cn2c(=O)sc3ccccc32)s1	0.59
CCOC(=O)c1sc(SC)c2c1-c1ccccc1N(C)S2(=O)=O	-1.61
O=c1c(-c2ccccc2)coc2cc(O)ccc12	3.37 (active)
C=CCOc1ccc(C(=O)N(Cc2ccc(OC)cc2)C2CCS(=O)(=O)C2)cc1 (centres undefined)	1.67
Cc1[nH]cc(Br)c(=O)c1OCC(=O)O	4.04 (active)
Clc1ccc(Cn2c(-c3ccco3)nc3ccccc32)cc1	2.46
COc1ccccc1C1CCN(S(=O)(=O)c2ccc(Oc3c(Cl)cccc3[N+](=O)[O-])cc2)CC1	1.46
CCOC(=O)Cc1csc(NC(=O)Nc2cccc3ccccc23)n1	6.9
CN(C)CCN1C(=O)C(=O)/C(=C(/O)c2ccc(F)cc2)C1c1cccs1 (centres undefined)	1.06
Cc1[nH]nc2c1C(c1ccccc1Cl)C(C#N)=C(N)O2 (centres undefined)	-1.03
CCOC(=O)c1cc(Sc2ccccc2)cc(C(=O)OCC)n1	-0.71
Nc1nc(COc2ccccc2Cl)ncc1S(=O)(=O)c1ccccc1	-2.39
CCOC(=O)C(NC(=O)c1ccccc1)(OC(C)C)C(F)(F)F (centres undefined)	0.49
CSc1ccc(C2C(C(=O)OCC3CCCO3)=C(C)NC3=C2C(=O)CC(C)(C)C3)cc1 (centres undefined)	0.6

SMILES	z-score
Cc1cc(C)c2c(N)c(-c3n[nH]c(=S)n3C)sc2n1	-3.29
CN([C@H]1CCN2CCc3ccccc3C2C1)S(C)(=O)=O (some centres undefined)	3.92 (active)
Cc1cccc(C)c1NC(=S)N1CCc2ccccc2C1	-2.91
O=C1C2=C(Nc3[nH]c(=O)[nH]c(=O)c3C2c2ccc(F)cc2)c2ccccc21 (centres undefined)	-3.54
O=c1c2cc(-c3ccccc3)sc2n(Cc2ccccc2Cl)c(=O)n1-c1ccccc1	0.38
COC(NC(=O)c1ccccc1)(C(F)(F)F)C(F)(F)F	-0.72
CCCc1cc(=O)n2[nH]c(SCc3ccccc3)nc2n1	0.14
COc1cccc(CNCc2ccc3c(c2)OCO3)c1	0.54
COc1cc(OC)cc(-c2nc(-c3ccc(-c4ccccc4)nc3OC)no2)c1	1.1
CCOC(=O)C1=C(O)CSC1=Nc1ccc(F)cc1	2.03
Fc1ccc(-c2cc3ncc4c(n3n2)-c2cc(F)ccc2OC4)cc1	-1.86
Cc1sc2nc3n(c(=O)c2c1C)N=C(c1cccs1)CS3	1.1
CCOC(=O)Cc1csc(NC(=O)Nc2ccccc2)n1	-0.51
O=C1Nc2ccc(S(=O)(=O)Nc3ccc4oc(=O)sc4c3)c3cccc1c23	1.49
Fc1cccc(-c2nn3c(COc4ccccc4)nnc3s2)c1	0.92
CC(C)C(=O)NNc1ncc(C(F)(F)F)cc1Cl	0.4
COc1nc(NC(C)(C)C)nc(Oc2ccc(=O)[nH]n2)n1	-0.91
COc1ccc(CCNC(N)=O)cc1OC	5.13 (active)
CCOC(=O)CSC(=NC)NNC(=O)c1c(C)nc2cc(C)ccn12	-0.21
Cc1ccc(S(=O)(=O)Nc2cccc(-c3cn4ccccc4n3)c2)cc1C	5.71 (active)
COc1ccc(-c2cnc3cc(-c4ccc(Cl)cc4)nn3c2N)cc1OC	1.34
C1=CC2CC1CC2CN1CCN(Cc2c[nH]c3ccccc23)CC1 (centres undefined)	4.79 (active)

SMILES	z-score
Cc1ccc(-c2cc3nccc(-c4ccccc4O)n3n2)cc1	3.02 (active)
CCCc1nnc2n1Nc1nc3ccccc3nc1S2	0.21
O=C(CSc1nnc(-c2ccco2)c(-c2ccco2)n1)Nc1ccc(Br)cc1	-1.71
O=C(Nc1ccc(F)cc1)Nc1nnc(C2CC2)s1	0.03
Cc1oc2cc(Br)c(O)cc2c1C(=O)OC(C)C	3.81 (active)
COC(=O)CCS(=O)(=O)c1ccc2ccccc2c1	1.34
Cc1cc(C)cc(Oc2coc3cc(OCC(=O)O)ccc3c2=O)c1	-0.66
CCC(C)c1ccccc1OCC(O)CN1C(=O)NC(C)(C)C1=O (centres undefined)	0.96
COC(=O)c1c(NC(=O)COc2ccccc2)sc2c1CCCC2	0.4
c1ccc2[nH]c(NCCN3CCOCC3)nc2c1	-0.76
Nc1cccc(-c2cc(-c3ccccc3)nc(-c3cccc(N)c3)n2)c1	8.06 (active)
FC(F)(F)c1nc(-c2ccccc2)ncc1-c1nnnn1-c1ccccc1	3.06 (active)
O=S(=O)(c1cccc(-c2cn3ccccc3n2)c1)N1CCCC1	-0.49
NNC(=O)c1cnn(-c2ccccc2)c1C(F)(F)F	-1.32
O=C1C=C(NNc2ccccc2)CCC1	3.26 (active)
CCSCCOC(=O)C1=C(C)NC2=C(C(=O)CC(c3cccs3)C2)C1c1ccsc1 (centres undefined)	1.85
FC(F)(F)c1ccc(/C=N/Nc2nccc(C(F)(F)F)n2)cc1	0.54
COc1ccc(-c2cc3nccc(-c4cc(F)ccc4O)n3n2)cc1	1.88
CCn1c(CN2C(=O)CSc3ccccc32)n[nH]c1=S	0.75
CCOC(=O)c1c(NC(=O)c2cc3ccccc3o2)sc(C)c1C	0.8
